# Hits are enriched below; roughly 1.9% of the tested compounds scored in any of these assays.
# PTHR1 ag: PTHR1 (human) receptor agonism; Q03431; HEK293 GP2 PTHR1 cells, GloSensor cAMP luminescence, 1 h; 0.075% of 410,000 active; AID 743266; Potency, µM (titrated, usually from 115 µM), for inactives: at the top dose activation, actives largely listed as activators; also: potency is read from the fitted curve at half-maximal effect; nearly all actives have a fitted effect of over 55% in size
# Target sequence (Q03431 whole entry, looked up): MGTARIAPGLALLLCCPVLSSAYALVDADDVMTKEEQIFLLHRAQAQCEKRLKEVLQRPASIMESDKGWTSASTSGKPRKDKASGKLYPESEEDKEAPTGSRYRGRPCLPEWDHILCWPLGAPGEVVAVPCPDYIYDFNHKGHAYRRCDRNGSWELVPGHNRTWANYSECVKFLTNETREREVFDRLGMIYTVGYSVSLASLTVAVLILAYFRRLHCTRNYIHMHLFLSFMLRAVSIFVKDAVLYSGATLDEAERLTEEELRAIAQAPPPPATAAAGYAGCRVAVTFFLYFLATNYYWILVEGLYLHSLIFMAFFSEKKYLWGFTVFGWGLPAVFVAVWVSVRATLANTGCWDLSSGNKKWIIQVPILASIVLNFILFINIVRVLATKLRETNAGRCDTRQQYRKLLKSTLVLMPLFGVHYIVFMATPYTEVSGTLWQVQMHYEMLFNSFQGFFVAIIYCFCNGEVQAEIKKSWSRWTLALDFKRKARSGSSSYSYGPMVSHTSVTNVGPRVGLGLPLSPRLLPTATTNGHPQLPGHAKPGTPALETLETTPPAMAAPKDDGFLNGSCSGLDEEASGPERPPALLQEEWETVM
#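 HEK-293-derived GP2 cells expressing PTHR1 and a GloSensor cAMP reporter, 3,000/well, plated overnight, given luciferin plus IBMX (each 0.5 mM as added) for 1 h at 37 °C, then compound for 1 h at 37 °C. Luminescence was read after 15 min at room temperature.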
# FUS suppressor: FUS proteinopathy suppression in yeast | S. cerevisiae FUS-expressing, growth rescue, OD600, 24 h | Potency, µM (top dose mostly 76.6 µM), usual class: activators | 0.24% of 390,000 active;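 also: potency is read from the fitted curve at half-maximal effect; plate controls were DMSO vehicle for no effect and reference control for full effect; nearly all actives have a fitted effect of over 55% in size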
#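 Galactose (2%) drives FUS expression in yeast precultured in raffinose; seeding density OD 0.005. Test compounds incubated 24hr at 30C and 99% humidity before absorbance at 600 nm was measured.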
# TDP43 rescue: rescues yeast growth from TDP-43 toxicity; Potency, µM (titrated, usually from 46.1 µM), for the others: at the top dose growth rescue (activation), most hits filed as activators; TDP-43 expressing yeast growth rescue, BacTiter-Glo, 24 h; 1.8% of 410,000 active; also: potency is read from the fitted curve at half-maximal effect; % of control where 0% means no effect; nearly all actives have a fitted effect of over 50% in size
#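 Galactose-induced TDP-43 yeast, OD600=0.02, compound pinned; 24 hr, 30 deg C; BacTiter-Glo luminescence for growth. Inhibitors of TDP-43 toxicity read as activators.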
# Abeta yeast res: A-beta toxicity reversal in yeast; 0.063% of 410,000 active; Potency, µM (series often up to 46.1 µM), most hits filed as activators; yeast expressing A-beta42, growth rescue, OD600, 48 h; response scale: 0% DMSO, 100% iron-clioquinol control; also: potency is read from the fitted curve at half-maximal effect; nearly all actives have a fitted effect of over 55% in size
#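 Yeast growth medium received pinned compounds, then yeast cells expressing toxic A-beta were added; plates incubated at 30 C for 48 hr. Growth read as absorbance at 600 nm, normalized to DMSO and equimolar FeCl3 plus clioquinol controls.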
# LDHA inh: blocks human lactate dehydrogenase A | P00338 | 0.15% of 480,000 active | purified LDHA, NADH/diaphorase-resazurin fluorescence; hits give low values | activity change, % (values are at about 110 or 230 µM) | AID 1347041; in the data active = activity change below about -30%; inconclusive = mostly about -25% to -30%;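 also: plate controls were DMSO wells for no effect and wells without enzyme for full effect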
#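 Resorufin fluorescence (ex540/em590), read at 0 and 20 min after diaphorase/resazurin addition, reports the NADH left after a 5 min room-temperature reaction of 2 nM human LDH5 with 0.06 mM NADH and 0.2 mM pyruvate.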
# aSyn yeast inh: inhibitors of alpha-synuclein toxicity in yeast; Yeast expressing alpha-synuclein, growth rescue, BacTiter-Glo, 24 h; Potency, µM (titrated, usually from 46.1 µM), for the others: top-dose growth rescue (activation), actives largely listed as activators; 0.14% of 370,000 active; also: potency is read from the fitted curve at half-maximal effect; % of control where 0% means no effect; nearly all actives have a fitted effect of over 65% in size
#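 Galactose-induced alpha-syn yeast (OD600=0.02, raffinose-pregrown) + pinned cpd, 24 hr, 30 deg C; growth by BacTiter-Glo luminescence. Growth restoration scores as activation.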
# * = called active by the depositor; i = inactive; ? = inconclusive; . = not tested or not shown; [ ] = remark or other dose. Unless noted, calls follow the shape of the dose curve; as a rule, active = well fitted curve in the direction sought with a large enough effect; inconclusive = small, poorly fitted or top-dose-only effect, or another doubt; inactive = no such curve, though single readings can be large; an effect the other way counts as inactive or inconclusive.
SMILES,PTHR1 ag,FUS suppressor,TDP43 rescue,Abeta yeast res,LDHA inh,aSyn yeast inh
O=C(NCCc1ccc(Cl)cc1)c1cnc2n(c1=O)CCS2,-29%,i,35µM*,i,-4,11%
Cc1ccc(C)c(N2CCN(C(=O)c3cc4ccc5cccnc5c4[nH]3)CC2)c1,i,?,13µM*,i,-1,.
CC(C)c1nc2scc(-c3ccc(Cl)cc3)c2c(=O)n1N,-14%,i,14µM*,i,-2,14%
CC(NC(=O)c1ccccc1Br)c1nnc(SCC(=O)N2CCOCC2)n1C (stereo not given),.,.,.,.,2,.
O=[N+]([O-])c1cccc(NC(=S)N2CCc3ccccc32)c1,-22%,i,13µM*,?,-8,2%
O=C(CN1CCN(CC(=O)Nc2ccccc2C(=O)c2ccccc2)CC1)Nc1ccc(F)cc1,.,.,.,.,-32*,.
O=C(OCCCOc1ccc(F)cc1)c1ccc(O)cc1O,-7%,i,13µM*,i,-6,-11%
O=C(Nc1c(F)cc(F)cc1Br)c1cc(-c2ccc(O)cc2)on1,-29%,i,11µM*,i,1,-20%
COc1cccc(Oc2c(C)oc3cc(OC)ccc3c2=O)c1,.,.,.,.,7,.
Cc1nc2ccc(NS(=O)(=O)c3ccccc3Cl)cc2s1,-28%,i,18µM*,i,2,21%
Cc1ccc(CSc2cn(CC(=O)N3CCCCCC3)c3ccccc23)cc1,-28%,i,16%,i,0,.
COc1ccc(NC(=O)CCn2c(=O)c3cccn3c3ccccc32)cc1,-37%,i,5%,i,-12,-2%
CNS(=O)(=O)c1cccc(C(=O)OCc2csc(-c3ccccc3)n2)c1,-35%,.,16µM*,i,-1,0%
Cc1ccc(CSc2ncnc3c2cnn3Cc2ccccc2)cc1C,-10%[57.5 µM],i,1µM*,i,6,-1%
O=C(N/N=C\c1ccc([N+](=O)[O-])s1)C1COc2ccccc2O1 (stereo not given),-11%,i,3.5µM*,i,0,7%
C#CCOc1c(Br)cc(/C=C2/C(=O)ON=C2C)cc1OC,-11%,i,-15%,i,-11,1%
COc1cc(C2CC(=O)Nc3c2c(C)nn3-c2ccc3nncn3n2)cc(OC)c1OC (stereo not given),.,.,.,.,0,.
Cc1ccc(S(=O)(=O)N2CCN(c3nc4ccccc4nc3-n3nc(C)cc3C)CC2)cc1,i,i,2%,?,3,1%
O=c1ccn(Cc2ccccc2)c(SCc2ccccc2)n1,-17%,.,8%,i,-5,-1%
O=C1C(=Cc2cccc(Cl)c2)Cc2ccccc21,-16%,i,5%,i,-1,0%
CC1(C)SC2c3ccccc3C(=O)N2[C@@H]1C(=O)NC1CC1 (stereo not given in full),i,i,1.3µM*,i,-2,-5%
O=C(Nc1ccccc1Br)c1cc(C2CC2)nn1-c1ccccc1,.,.,.,.,-7,.
Cc1ccc(C(=O)NC(=S)NNC(=O)CC#N)cc1,-6%,i,1%,i,-7,-2%
COc1ccccc1C(=O)Nc1ccncc1,i,i,6%,i,0,6%
CNC(=O)c1c(NC(=O)c2ccc(N3C(=O)CCC3=O)cc2)sc2c1CCCC2,-19%,?,8%,i,3,-12%
SMILES,PTHR1 ag,FUS suppressor,TDP43 rescue,Abeta yeast res,LDHA inh,aSyn yeast inh
O=C1c2cccnc2C(=O)N1CO,i,i,20%,i,-6,9%
O=[N+]([O-])c1cccc(C(=Nc2ccccc2)NO)c1,-23%,i,-3%,i,-1,8%
Cc1ccccc1OCC(=O)NNC(=S)NC(=O)c1ccccc1[N+](=O)[O-],-2%,i,0%,i,-9,0%
O=c1[nH]c(CSc2nnc(-c3ccccc3)n2-c2ccccc2)nc2ccccc12,-18%,i,-2%,i,4,0%
COc1ccc(N2CCN(C(=O)c3ccc(N(C)S(=O)(=O)c4ccc(OC)cc4)cc3)CC2)cc1,-31%,?,24%,i,-3,21%
Cc1ccc2onc(CC(=O)N3CCN(c4cccc(C)c4C)CC3)c2c1,-14%,?,25µM*,i,0,.
Cc1cc(F)ccc1S(=O)(=O)Nc1ccccc1C(=O)N1CCCC1,-22%,i,15%,i,0,4.5µM*
CCOC(=O)c1c(N)sc2c(NC(C)=O)cccc12,-5%[57.5 µM],i,7%,i,-4,-2%
COc1ccc(NC(=O)c2nc(SC)ncc2Cl)cc1,13%,i,20µM*,i,-8,1%
O=C(CC(=O)c1cccc(Cl)c1)c1cccc(Cl)c1,.,.,.,.,0,.
CCNC(=S)N/N=C1\C(=O)c2cccc3cccc1c23,i,i,20%,i,-3,3%
Cc1cn(C2OC(COC(=O)c3ccccc3)C(OC(=O)c3ccccc3)C2OC(=O)c2ccccc2)c(=O)[nH]c1=O (stereo not given),-5%[57.5 µM],25µM*,-16%,i,4,23%
O=[N+]([O-])c1ccccc1Oc1ccc(Cl)c2cccnc12,-7%,i,20µM*,i,-3,?
O=C1/C(=C\c2ccco2)SC(=S)N1c1ccc(O)cc1,-3%,i,21%,i,-2,-2%
O=C1CC(c2ccc3c(c2)OCCO3)Oc2ccccc21 (stereo not given),-17%,i,14µM*,i,-11,-7%
COCc1nnc(NC(=O)c2cc(Cl)ccc2OC)s1,i,i,0%,i,2,0%
COc1ccc(N2CCN(C(c3cc4cc(C)ccc4[nH]c3=O)c3nnnn3Cc3ccccc3)CC2)cc1 (stereo not given),i,8.9µM*,-8%,i,8,-5%
COC(=O)c1ccn(CSc2c(F)c(F)cc(F)c2F)n1,i,i,8%,i,-2,1%
Cc1ccc(N2C(=O)c3ccccc3C2Nc2ccc(S(=O)(=O)N3CCCCC3)cc2)nc1 (stereo not given),i,35µM*,?,i,-1,0%
Fc1ccccc1N1CCN(c2nc(-c3cccs3)nc3ccccc23)CC1,i,i,14µM*,i,4,4%
CCc1cc2c(CN3CCN(c4ccccc4O)CC3)cc(=O)oc2cc1O,.,.,.,.,7,.
Cc1ccc2nc(N/N=C\c3ccc([N+](=O)[O-])o3)nc(-c3ccccc3)c2c1,-35%[57.5 µM],i,-3%,i,-1,16%
Cc1csc(CNC(=O)c2cc(C)c(C)s2)n1,.,.,.,.,-21,.
